Screening results as filed in PubChem.
A selection: hits, their analogues and other compounds. The true share with any hit is near 7.6%.
Cy5 interf NS3h – Cy5 fluorescence quenchers or enhancers, artefact control for HCV NS3 helicase inhibitor project, biochemical, ChemBridge library, Cy5 readout. fluorescence interference ratio at 100 µM. Cy5-dT15 DNA with NS3h, fluorescence interference; actives lie on both sides; signal over control mean, under 1 quenches. AID 720488, 2013. 6% of 16,000 active;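 active = compound fluorescence over control fluorescence at most 0.8, a quencher, or at least a set upper limit, an enhancer; inactive = ratio between 0.8 and the set upper limit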
HCV NS3h FP – HCV NS3 helicase inhibitors, primary screen, biochemical, fluorescence polarization, ChemBridge library. AID 687043, 2013. 1.6% of 16,000 active. Hepatitis C virus NS3 helicase. NS3h Cy5-dT15 DNA binding. inhibition, % at 100 µM;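 active = inhibition above the average over every tested compound plus 3 SD, cut at about 40% in these data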
Starred values were filed as active, the others as inactive.

SMILES	Cy5 interf NS3h	HCV NS3h FP
COc1ccc(NC(=O)/C=C/c2ccccc2Cl)c([N+](=O)[O-])c1	1	8
CS(=O)(=O)N1CCN(Cc2cccc3ccccc23)CC1	0.69*	10
O=C1C2CCCCC2C(=O)N1c1nc2ccccc2s1 (stereo not given)	0.85	-6
CCOC(=O)C1=C(N)Oc2ccc3ccccc3c2C1c1cccc([N+](=O)[O-])c1 (stereo not given)	1	-1
O=C1NC(=O)N(c2ccc(Cl)cc2)C(=O)/C1=C\c1ccc(-c2ccc([N+](=O)[O-])cc2)o1	1	8
COc1c(Cl)cc(C(=O)Nc2cccc(C(F)(F)F)c2)cc1Cl	0.53*	1
O=C(O)c1cnn2c1NC(c1ccc(F)cc1)CC2C(F)(F)F (stereo not given)	0.95	-4
CCOc1ccc(C(=O)Nc2ccc(NC(=O)CC)cc2)cc1Cl	0.73*	16
COc1ccc(NC(=O)CSc2nc3ccccc3s2)c(OC)c1	0.63*	4
C/C(=N/N=C1\NC(=O)C(CC(=O)Nc2ccc([N+](=O)[O-])cc2)S1)c1ccc(F)cc1 (stereo not given)	1	26
O=c1oc2cc(OCc3ccc(Cl)cc3Cl)ccc2c2c1CCC2	0.96	6
COc1cc(/C=N\N2C(=O)CSC2=S)ccc1OCCOc1cc(C)ccc1C(C)C	1.2*	6
Clc1cccc(Nc2nc3c(s2)CCCC3)c1	0.76*	16
CCN1C(=O)/C(=C\c2ccc(-c3ccc(C)c(Cl)c3)o2)SC1=S	1.1	12
COc1cccc(/C=C2\SC(=S)N(CCC(=O)Nc3cccc(OC)c3)C2=O)c1	1	11
COc1ccccc1OCC(=O)Nc1ccc(S(N)(=O)=O)cc1	1	2
CCN(CC)c1ccc(/C=N\N2C(=O)c3ccccc3C2=O)cc1	1.2*	7
Cc1ccc(-c2nc3cc(Cl)ccc3o2)cc1NC(=O)c1ccc2c(c1)OCCO2	1.2	-4
O=C1NN(c2ccc(F)cc2)C(=O)/C1=C\c1ccc(-c2cccc(C(=O)O)c2)o1	0.82	15
CCOC(=O)c1c(NC(=O)c2cncc(Br)c2)sc(C)c1C	0.97	17
NC(=O)c1ccc[n+](CC(=O)c2cc3ccccc3oc2=O)c1	0.6*	-7
Cc1cc(=O)[nH]c(Nc2nc(C)c3cccc(C)c3n2)n1	1.1	36
CC12c3ccccc3C(c3ccccc31)C1C(=O)N(c3cccc([N+](=O)[O-])c3)C(=O)C12 (stereo not given)	1	18
O=C(c1ccccc1)N1CCN(C(=O)c2nn3c(C(F)(F)F)cc(-c4cccs4)nc3c2Br)CC1	0.71*	10
O=C1C2C(c3ccc(Br)cc3)OC3(C(=O)c4ccccc4C3=O)C2C(=O)N1c1cccc([N+](=O)[O-])c1 (stereo not given)	0.91	9
SMILES	Cy5 interf NS3h	HCV NS3h FP
Cc1ccc(N=C(NO)c2ccc(Cl)cc2Cl)cc1	0.68*	15
COc1cccc(NC(=O)/C(=C/c2ccc(C)o2)NC(=O)c2ccccc2)c1	0.71*	15
CCOc1ccc2oc(C)c(C(=O)OC(C)C)c2c1	0.96	11
Cc1ccc(C2C3=C(CC(C)(C)CC3=O)OC3=C2C(=O)CC(C)(C)C3)o1	0.67*	16
COc1ccc(-n2nc3cc(C)c(NC(=O)c4ccc(Cl)cc4Cl)cc3n2)cc1	1.1	3
COc1ccc(C(=O)/C=C/Nc2ccccc2NS(=O)(=O)c2ccc([N+](=O)[O-])cc2)cc1OC	0.97	5
Cc1ccccc1/C=C1\SC(=S)N(C(C(=O)O)C(C)C)C1=O (stereo not given)	1	8
COc1cc(/C=C2\SC(N)=NC2=O)c([N+](=O)[O-])cc1OC	0.77*	-15
O=C1/C(=C\c2ccc(-c3ccccc3Cl)o2)SC(=S)N1Cc1ccccc1	1	1
Cc1ccc(OCC(N)=O)c(Br)c1	1.1	-13
COc1cccc(NC(=O)c2cc(-c3ccccc3)nc3ccccc23)c1	1	-1
O=[N+]([O-])c1cccc(C2=Nc3ccc([N+](=O)[O-])cc3ON2)c1	0.74*	2
CCOc1ccc2nc(SCC(=O)Nc3ccc(OC)cc3OC)sc2c1	0.94	7
CC(=O)Nc1ccc(NC(=O)c2ccc(C(F)(F)F)cc2)cc1	0.76*	12
N/C(=N/OC(=O)c1ccc(I)cc1)c1ccc([N+](=O)[O-])cc1	0.95	3
Cc1ccc(/C(N)=N\OC(=O)c2ccc(I)cc2)cc1	1.1	-7
O=C(Oc1cccc2ccccc12)c1ccc(Cl)cc1Cl	0.64*	6
COc1cc(/C=C2/C(=O)NN(c3ccc(Cl)cc3)C2=O)cc(Br)c1O	0.77*	-1
COC(=O)c1c(C)oc2ccc(OC(=O)c3ccc(OC)c(OC)c3)cc12	0.96	8
O=C(O)CCSc1nc2ccccc2n1Cc1ccccc1	1.1	-11
CC(=O)CC(=O)Nc1ccc(Cl)c(Cl)c1	1	3
O=C(Nc1ccc(S(=O)(=O)Nc2ncccn2)cc1)C1COc2ccccc2O1 (stereo not given)	1	4
COc1ccc(N=C(NOC(C)=O)c2ccc(Cl)cc2)c(OC)c1	0.73*	10
O=C1NC(=S)N/C1=C\c1ccccc1OCc1ccc([N+](=O)[O-])cc1	0.67*	-5
COC(=O)c1cc2nc(-c3ccc(OC)cc3)cc(C(F)(F)F)n2n1	1	1
SMILES	Cy5 interf NS3h	HCV NS3h FP
O=C(Nc1ccc2c(c1)C(=O)OC2)NC1CCCCC1	1.4*	21
COc1ccc(C(=O)c2ccccc2)c(OC)c1	0.91	-6
c1ccc(NC2=Nc3cccc4cccc2c34)cc1	0.59*	24
Cc1ccc(N2NC(=O)/C(=C/c3cccc(Br)c3)C2=O)cc1	0.79*	23
C=C(C)C(=O)Oc1ccc(N2C(=O)CCC2=O)cc1	1.1	4
COc1cc(NC(=O)c2ccc([N+](=O)[O-])cc2)ccc1NC(=O)c1ccco1	0.94	1
O=C(Nc1ccc2c(c1)C(=O)N(c1ccccc1)C2=O)c1ccc2c(c1)C(=O)N(c1ccccc1)C2=O	1	-7
Cc1oc(C(=O)O)cc1COc1cccc2ccccc12	1.1	-5
COc1cc(Br)cc(/C=C2\C(=O)NN(c3ccccc3)C2=O)c1O	0.82	45*
COC(=O)c1cccc(-c2ccc(/C=C3/C(=O)NN(c4cccc(Cl)c4)C3=O)o2)c1	0.77*	12
Cc1cccc(C(=O)Oc2ccc(/C=C3/SC(=S)N(c4ccccc4)C3=O)cc2)c1	1.1	4
O=C(/C=C/c1ccccc1)Nc1ccccc1I	0.96	12
COc1ccccc1NC(=O)c1c(O)c2ccccc2[nH]c1=O	1.1	9
C=CCc1cccc2cc(C(=O)NCCc3ccccc3)c(=O)oc12	0.91	18
Cc1ccc(-c2nnc(NC(=O)Nc3ccccc3)s2)cc1C	1	9
COc1cc(C2C(C#N)=C(N)Oc3c2[nH]c(=O)[nH]c3=O)cc(OC)c1OC (stereo not given)	1.1	-1
COc1cc(CN2CCN(Cc3ccccc3C(F)(F)F)CC2)c([N+](=O)[O-])cc1OC	1	-2
